According to PubChem BioAssay (Tox21):
Values joined by “and” are separate entries in the source; they are usually repeats but may differ in a detail not shown here. Equal values may be shown once. Inconclusive results are not listed. Where a call stands in place of a potency, no number is given. More than one record can exist for a structure, and the calls need not agree. Active and inactive are the calls of the source. Unless noted, calls follow the shape of the dose curve; as a rule, active = well fitted curve in the direction sought with a large enough effect in the repeat runs; inconclusive = weak or mixed curves; inactive = no such curve, though single readings can be large; an effect the other way counts as inactive or inconclusive.

Legend:
[1] = qHTS assay for small molecule agonists of the p53 signaling pathway (AID 651631; calls by dose curve; also: nearly all actives have a fitted effect of over 15% in size)
Outline: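 HCT-116 cells carrying a beta-lactamase reporter under p53 response elements were dosed with compound for 16 h at 37 °C. LiveBLAzer B/G FRET substrate was then added for 2 h at room temperature, and fluorescence intensity was read to detect pathway agonism.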

[2] = qHTS assay for small molecule agonists of the p53 signaling pathway - cell viability (AID 651633; calls by dose curve;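 also: p53RE-bla HCT reporter cells with a stable beta-lactamase p53 reporter; series mostly up to about 83 µM; nearly all actives have a fitted effect of over 30% in size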)
Outline: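 p53RE-bla cells, seeded at 4,000 per well and rested 5 h at 37 C/5% CO2, received compounds in DMSO for 16 h at 37 C. CellTiter-Glo was then added, and luminescence was read after 30 min at room temperature to gauge cytotoxicity.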

[3] = qHTS assay to test for compound auto fluorescence at 590 nm (red) in HepG2 cells (AID 720674)
Outline: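 Compound auto-fluorescence is scored relative to Rose Bengal sodium, measured at 540/590 nm in live HepG2 cultures after 1 hr compound contact (37 C, 5% CO2).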

[4] = qHTS assay to test for compound auto fluorescence at 460 nm (blue) in HEK293 cells (AID 720678)
Outline: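 HEK293 cells (2,000/well, medium with 10% dialyzed FBS) attached 4-5 hr, then exposed to compound overnight at 37C, 5% CO2. Blue fluorescence read at 405/460 nm, with triamterene as reference fluorophore.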

[5] = qHTS assay to test for compound auto fluorescence at 590 nm (red) in HEK293 cell free culture (AID 720683)
Outline: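 Tox21 10K library compounds were pinned into cell-free DMEM with 10% FBS and fluorescence was read at excitation 540 nm. Activity is expressed as Rose Bengal sodium equivalency.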

[6] = qHTS assay to test for compound auto fluorescence at 460 nm (blue) in HepG2 cells (AID 720687)
Outline: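 Cells (2,000/well in MEM with 10% FBS) attached overnight at 37 C, then were exposed to compound or DMSO for 1 hr at 37 C, 5% CO2. Fluorescence read at Ex/Em 405/460 nm, expressed as triamterene-equivalent signal.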

[7] = molecular target: Glucocorticoid receptor (Homo sapiens) (UniProt P04150); assay: qHTS assay to identify small molecule antagonists of the glucocorticoid receptor (GR) signaling pathway (AID 720692; active = well fitted inhibition curve with a large enough effect in the signal ratio in the repeat runs, not every such curve was filed as active; the % refers to the signal ratio)
Sequence of Glucocorticoid receptor (Homo sapiens) (P04150 whole entry, looked up): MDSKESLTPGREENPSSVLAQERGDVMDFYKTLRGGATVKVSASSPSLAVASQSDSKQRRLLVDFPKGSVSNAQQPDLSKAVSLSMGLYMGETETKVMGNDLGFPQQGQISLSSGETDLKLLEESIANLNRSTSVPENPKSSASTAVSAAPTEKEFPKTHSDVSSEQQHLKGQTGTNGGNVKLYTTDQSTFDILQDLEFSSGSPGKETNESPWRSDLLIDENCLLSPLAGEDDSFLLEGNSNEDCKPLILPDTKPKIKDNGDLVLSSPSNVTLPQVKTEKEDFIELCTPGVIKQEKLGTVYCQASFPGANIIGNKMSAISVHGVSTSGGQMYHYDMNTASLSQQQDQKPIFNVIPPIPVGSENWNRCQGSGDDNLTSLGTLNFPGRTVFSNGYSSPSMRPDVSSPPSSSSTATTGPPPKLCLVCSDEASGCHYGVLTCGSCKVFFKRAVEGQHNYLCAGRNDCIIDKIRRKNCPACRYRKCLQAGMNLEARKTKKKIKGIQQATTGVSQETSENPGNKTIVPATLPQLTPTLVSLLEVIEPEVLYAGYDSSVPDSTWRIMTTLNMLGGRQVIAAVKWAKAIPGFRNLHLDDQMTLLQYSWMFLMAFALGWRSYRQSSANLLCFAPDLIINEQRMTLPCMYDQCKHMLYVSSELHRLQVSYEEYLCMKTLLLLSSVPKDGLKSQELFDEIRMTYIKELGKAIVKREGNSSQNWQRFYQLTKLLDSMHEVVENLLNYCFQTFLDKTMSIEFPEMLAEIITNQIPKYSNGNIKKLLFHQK
Outline: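 Tox21 10K library screened in concentration-response for blockade of dexamethasone (5 nM final)-induced GRE-bla reporter activity in HeLa cells; 18 h treatment, fluorescence read.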

[8] = qHTS assay for identifying genotoxic compounds that show differential cytotoxicity against isogenic chicken DT40 cell lines with known DNA damage response pathways - wild type cell line (AID 743012); also: nearly all actives have a fitted effect of over 60% in size; also: potency is read from the fitted curve at half-maximal effect
Outline: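 Endpoint: CellTiter-Glo luminescence, 30 min RT. Cells: wild type DT40, 300/well. Exposure: compounds in DMSO, 40 h, 37 C/5% CO2, after ~0.5 h pre-incubation.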

[9] = qHTS assay for identifying genotoxic compounds that show differential cytotoxicity against isogenic chicken DT40 cell lines with known DNA damage response pathways - Rev3 mutant cell line (AID 743014); also: nearly all actives have a fitted effect of over 55% in size
[10] = qHTS assay for identifying genotoxic compounds that show differential cytotoxicity against isogenic chicken DT40 cell lines with known DNA damage response pathways - Rad54/Ku70 mutant cell line (AID 743015); also: nearly all actives have a fitted effect of over 60% in size
[11] = qHTS assay to identify small molecule antagonists of the androgen receptor (AR) signaling pathway - cell viability counter screen (AID 743033; also: nearly all actives have a fitted effect of over 45% in size)
[12] = molecular target: Estrogen receptor (Homo sapiens) (UniProt P03372); assay: qHTS assay to identify small molecule agonists of the estrogen receptor alpha (ER-alpha) signaling pathway (AID 743075; calls by dose curve;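 also: HEK293 GripTite cells with ER-alpha and UAS-driven beta-lactamase reporter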)
Sequence of Estrogen receptor (Homo sapiens) (P03372 whole entry, looked up): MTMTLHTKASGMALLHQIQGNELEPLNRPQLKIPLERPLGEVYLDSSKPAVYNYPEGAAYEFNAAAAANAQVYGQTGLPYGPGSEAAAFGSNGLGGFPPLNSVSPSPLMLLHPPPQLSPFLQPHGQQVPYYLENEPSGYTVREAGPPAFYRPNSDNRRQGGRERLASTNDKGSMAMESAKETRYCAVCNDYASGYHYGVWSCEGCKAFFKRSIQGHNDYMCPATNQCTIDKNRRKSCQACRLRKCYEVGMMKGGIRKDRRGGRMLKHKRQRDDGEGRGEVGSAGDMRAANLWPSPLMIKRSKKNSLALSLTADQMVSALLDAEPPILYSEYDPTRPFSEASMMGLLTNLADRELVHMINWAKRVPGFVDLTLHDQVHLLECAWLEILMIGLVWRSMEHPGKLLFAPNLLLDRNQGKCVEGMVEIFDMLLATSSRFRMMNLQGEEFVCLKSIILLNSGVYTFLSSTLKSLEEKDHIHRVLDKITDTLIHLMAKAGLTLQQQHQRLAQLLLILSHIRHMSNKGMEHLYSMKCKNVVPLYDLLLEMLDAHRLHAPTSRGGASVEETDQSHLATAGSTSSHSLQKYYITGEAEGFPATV

[13] = molecular target: Estrogen receptor (Homo sapiens) (UniProt P03372); assay: qHTS assay to identify small molecule agonists of the estrogen receptor alpha (ER-alpha) signaling pathway using the BG1 cell line (AID 743079); also: nearly all actives have a fitted effect of over 20% in size
[14] = qHTS assay to identify small molecule antagonists of the estrogen receptor alpha (ER-alpha) signaling pathway using the BG1 cell line (AID 743080; calls by dose curve;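 also: BG1 cells stimulated with 17beta-estradiol alongside compound; series mostly up to about 70 µM; nearly all actives have a fitted effect of over 25% in size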)
Outline: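 BG1-Luc-4E2 cells (endogenous full-length ER-alpha, 4xERE luciferase) hormone-starved 5 days in charcoal-stripped FBS, plated 4,000/well for 24 h, then compound plus 17beta-estradiol for 21.5 h at 37 C; ONE-Glo luminescence read.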

[15] = molecular target: Nuclear receptor subfamily 1 group I member 2 (Homo sapiens) (UniProt O75469); assay: CYP3A4 induction through human pregnane X receptor (PXR) by small molecules, qHTS assay (AID 1346984); also: nearly all actives have a fitted effect of over 40% in size
Outline: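 After 24 h at 37C with compound, DPX-2 cells (HepG2, co-transfected PXR response element and CYP3A4 promoter-luciferase) got 3uM final P450-Glo Luciferin-IPA for 3 h; One-Glo luminescence followed.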

[16] = molecular target: Nuclear receptor subfamily 1 group I member 2 (Homo sapiens) (UniProt O75469); assay: Human pregnane X receptor (PXR) activation by small molecules, qHTS assay (AID 1346985); also: nearly all actives have a fitted effect of over 40% in size
Outline: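 DPX-2 cells (HepG2 co-transfected with a PXR response element and a CYP3A4-promoter luciferase construct) were seeded at 2,000 per well, rested 5 hr at 37C, then exposed to DMSO-dissolved compounds for 24 hr. Activation was read as luciferase luminescence.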

[17] = qHTS assay to test for compound auto fluorescence at 535 nm (green) in HEK293 cell free culture (AID 720682)
Outline: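 Green-label autofluorescence (485 nm excitation, 535 nm emission) measured on compound added to cell-free culture medium (DMEM, 10% FBS). Output is expressed relative to fluorescein.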

[18] = molecular target: Aryl hydrocarbon receptor (Homo sapiens) (UniProt P35869); assay: qHTS assay to identify small molecule that activate the aryl hydrocarbon receptor (AhR) signaling pathway (AID 743085); also: nearly all actives have a fitted effect of over 15% in size; also: potency is read from the fitted curve at half-maximal effect;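 as to activation: HG2L7.5c1 human HepG2 liver cells with stably integrated DRE-driven firefly reporter; series mostly up to about 70 µM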
Sequence of Aryl hydrocarbon receptor (Homo sapiens) (P35869 whole entry, looked up): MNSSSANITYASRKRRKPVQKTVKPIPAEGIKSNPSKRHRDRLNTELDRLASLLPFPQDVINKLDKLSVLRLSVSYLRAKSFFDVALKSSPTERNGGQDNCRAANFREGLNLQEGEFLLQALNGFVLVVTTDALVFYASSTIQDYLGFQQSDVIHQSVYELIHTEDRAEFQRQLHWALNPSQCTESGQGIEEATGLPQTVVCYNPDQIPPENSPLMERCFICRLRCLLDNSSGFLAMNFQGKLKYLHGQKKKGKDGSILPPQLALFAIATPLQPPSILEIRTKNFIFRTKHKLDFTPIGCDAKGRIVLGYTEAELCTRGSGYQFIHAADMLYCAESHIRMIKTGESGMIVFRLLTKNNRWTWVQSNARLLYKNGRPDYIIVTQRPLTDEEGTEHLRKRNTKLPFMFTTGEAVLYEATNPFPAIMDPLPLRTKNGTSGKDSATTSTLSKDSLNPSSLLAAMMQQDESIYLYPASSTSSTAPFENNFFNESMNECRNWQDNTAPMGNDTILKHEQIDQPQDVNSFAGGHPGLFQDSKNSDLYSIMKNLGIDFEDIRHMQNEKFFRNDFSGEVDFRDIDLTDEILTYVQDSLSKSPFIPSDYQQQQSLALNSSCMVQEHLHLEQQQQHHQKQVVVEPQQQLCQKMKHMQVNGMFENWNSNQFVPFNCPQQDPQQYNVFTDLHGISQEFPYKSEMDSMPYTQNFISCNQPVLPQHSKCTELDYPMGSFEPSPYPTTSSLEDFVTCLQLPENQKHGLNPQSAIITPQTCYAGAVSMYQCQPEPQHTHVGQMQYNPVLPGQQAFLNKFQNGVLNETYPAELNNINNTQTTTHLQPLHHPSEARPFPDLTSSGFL
Outline: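 HepG2 cells stably carrying a 20-DRE firefly luciferase reporter (HG2L7.5c1) treated with compound for 24 hr at 37C. Luciferase read by ONE-Glo luminescence, with CellTiter-Fluor viability read first.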

[19] = molecular target: Peroxisome proliferator-activated receptor gamma (Homo sapiens) (UniProt P37231); assay: qHTS assay to identify small molecule agonists of the peroxisome proliferator-activated receptor gamma (PPARg) signaling pathway (AID 743094; active = well fitted activation curve with a large enough effect in the signal ratio in the repeat runs, not every such curve was filed as active; the % refers to the signal ratio)
Sequence of Peroxisome proliferator-activated receptor gamma (Homo sapiens) (P37231 whole entry, looked up): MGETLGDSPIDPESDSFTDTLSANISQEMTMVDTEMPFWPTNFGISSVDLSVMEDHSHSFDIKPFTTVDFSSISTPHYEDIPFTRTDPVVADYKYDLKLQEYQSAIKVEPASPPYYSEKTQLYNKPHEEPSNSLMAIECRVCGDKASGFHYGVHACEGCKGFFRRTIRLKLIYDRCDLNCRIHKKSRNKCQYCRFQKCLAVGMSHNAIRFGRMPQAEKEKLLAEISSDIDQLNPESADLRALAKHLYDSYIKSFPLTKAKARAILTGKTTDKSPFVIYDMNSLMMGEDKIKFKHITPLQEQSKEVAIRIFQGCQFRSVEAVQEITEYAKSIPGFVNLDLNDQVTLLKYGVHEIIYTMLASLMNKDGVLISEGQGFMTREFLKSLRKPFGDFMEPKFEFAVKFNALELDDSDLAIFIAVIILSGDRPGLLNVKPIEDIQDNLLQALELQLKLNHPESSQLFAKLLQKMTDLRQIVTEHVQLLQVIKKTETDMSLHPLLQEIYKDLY
Outline: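 Fluorescence-based beta-lactamase readout in HEK293H PPARg UAS-bla cells after 17 h compound exposure (37C) and 1 h B/G FRET substrate incubation at room temperature.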

[20] = qHTS assay to test for compound auto fluorescence at 460 nm (blue) in HEK293 cell free culture (AID 720681)
Outline: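 Test compounds were pinned into cell-free culture medium (DMEM with 10% FBS) and fluorescence was read directly at Ex/Em 405/460 nm. Signals were expressed as fluorescence equivalents of triamterene, with DMSO vehicle as control.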

O=C(C[C@@H]1NCCC[C@H]1O)Cn1cnc2cc(Br)c(Cl)cc2c1=O
Potency [1]: inactive
Potency [2]: inactive
outcome [3]: inactive
Potency [4]: inactive
outcome [5]: inactive
Potency [6]: inactive
Potency [7]: inactive
Potency [8]: inactive
Potency [9]: inactive
Potency [10]: inactive
Potency [11]: inactive
Potency [12]: inactive
Potency [13]: inactive
Potency [14]: inactive
Potency [15]: inactive
Potency [16]: inactive

CN1CCCC(=C(c2cccs2)c2cccs2)C1
Potency [2]: inactive
outcome [3]: inactive
Potency [4]: inactive
Potency [17]: inactive
outcome [5]: inactive
Potency [6]: inactive
Potency [11]: inactive
Potency [12]: inactive
Potency [13]: inactive
Potency [14]: inactive
Potency [18]: inactive
Potency [19]: inactive
Potency [15]: inactive
Potency [16]: inactive

COc1ccc2c(c1)C13CCCC[C@@H]1C(C2)N(C)CC3 (stereo not given in full)
Potency [2]: inactive
outcome [3]: inactive
Potency [20]: inactive
outcome [5]: inactive
Potency [6]: inactive
Potency [7]: inactive
Potency [10]: inactive
Potency [11]: inactive
Potency [12]: inactive
Potency [13]: inactive
Potency [14]: inactive
Potency [18]: inactive
Potency [19]: inactive
Potency [15]: inactive
Potency [16]: inactive

CCCC(C)(COC(N)=O)COC(=O)NC1CC1 (stereo not given)
Potency [2]: inactive
outcome [3]: inactive
Potency [20]: inactive
Potency [17]: inactive
outcome [5]: inactive
Potency [7]: inactive
Potency [8]: inactive
Potency [10]: inactive
Potency [11]: inactive
Potency [12]: inactive
Potency [13]: inactive
Potency [14]: inactive
Potency [18]: inactive
Potency [19]: inactive
Potency [15]: inactive
Potency [16]: inactive

O=C(CS(=O)C(c1ccccc1)c1ccccc1)NO (stereo not given)
Potency [2]: inactive
outcome [3]: inactive
Potency [20]: inactive
outcome [5]: inactive
Potency [6]: inactive
Potency [8]: inactive
Potency [9]: inactive
Potency [10]: inactive
Potency [12]: inactive
Potency [13]: inactive
Potency [14]: inactive
Potency [18]: inactive
Potency [19]: inactive
Potency [15]: inactive
Potency [16]: inactive

C[C@@H]([C@H](O)c1ccccc1)N(C)C
Potency [1]: inactive
Potency [2]: inactive
outcome [3]: inactive
Potency [4]: inactive
Potency [17]: inactive
outcome [5]: inactive
Potency [6]: inactive
Potency [7]: inactive
Potency [8]: inactive
Potency [10]: inactive
Potency [12]: inactive
Potency [13]: inactive
Potency [14]: inactive
Potency [19]: inactive
Potency [15]: inactive
Potency [16]: inactive

CC(=O)OO
Potency [1]: inactive
Potency [2]: inactive
outcome [3]: inactive
Potency [4]: inactive
Potency [20]: inactive
Potency [17]: inactive
outcome [5]: inactive
Potency [6]: inactive
Potency [8]: inactive
Potency [9]: inactive
Potency [10]: inactive
Potency [11]: inactive
Potency [12]: inactive
Potency [13]: inactive
Potency [14]: inactive
Potency [18]: inactive
Potency [19]: inactive
Potency [15]: inactive
Potency [16]: inactive

CCC(N)Cc1c[nH]c2ccccc12 (stereo not given)
Potency [1]: inactive
outcome [3]: inactive
Potency [4]: inactive
Potency [20]: inactive
Potency [17]: inactive
outcome [5]: inactive
Potency [6]: inactive
Potency [8]: inactive and 68.8 µM (active)
Potency [11]: inactive
Potency [14]: inactive
Potency [18]: inactive and 30.7 µM (active)
Potency [19]: inactive
Potency [15]: inactive
Potency [16]: inactive

CCC1(CC)C(=O)NC(=O)N(C)C1=O
Potency [1]: inactive
Potency [2]: inactive
outcome [3]: inactive
Potency [4]: inactive
Potency [20]: inactive
Potency [17]: inactive
Potency [6]: inactive
Potency [7]: inactive
Potency [8]: inactive
Potency [10]: inactive
Potency [11]: inactive
Potency [12]: inactive
Potency [13]: inactive
Potency [14]: inactive
Potency [19]: inactive
Potency [15]: inactive
Potency [16]: inactive

NCC[C@H](O)C(=O)N[C@@H]1C[C@H](N)[C@@H](O[C@H]2O[C@H](CN)[C@@H](O)[C@H](O)[C@H]2N)[C@H](O[C@@H]2O[C@H](CO)[C@@H](O)[C@H]2O)[C@H]1O
Potency [2]: inactive
outcome [3]: inactive
Potency [20]: inactive
Potency [17]: inactive
outcome [5]: inactive
Potency [6]: inactive
Potency [8]: inactive
Potency [9]: inactive
Potency [10]: inactive
Potency [11]: inactive
Potency [12]: inactive
Potency [13]: inactive
Potency [14]: inactive
Potency [18]: inactive
Potency [19]: inactive
Potency [15]: inactive
Potency [16]: inactive

CC1(C)[C@H](C=C(Cl)Cl)[C@H]1C(=O)OCc1c(F)c(F)cc(F)c1F
outcome [3]: inactive
Potency [20]: inactive
Potency [17]: inactive
outcome [5]: inactive
Potency [6]: inactive
Potency [7]: inactive
Potency [8]: inactive
Potency [10]: inactive
Potency [11]: inactive
Potency [12]: inactive
Potency [13]: inactive
Potency [14]: inactive
Potency [18]: inactive
Potency [15]: inactive
Potency [16]: inactive

CNC(C)C(O)c1ccc(O)cc1 (stereo not given)
Potency [2]: inactive
Potency [4]: inactive
Potency [20]: inactive
Potency [17]: inactive
Potency [6]: inactive
Potency [8]: inactive
Potency [10]: inactive
Potency [11]: inactive
Potency [12]: inactive
Potency [13]: inactive
Potency [14]: inactive
Potency [19]: inactive
Potency [15]: inactive
Potency [16]: inactive

NCC(O)c1cccc(O)c1 (stereo not given)
Potency [1]: inactive
outcome [3]: inactive
Potency [4]: inactive
Potency [20]: inactive
Potency [17]: inactive
outcome [5]: inactive
Potency [6]: inactive
Potency [7]: inactive
Potency [8]: inactive
Potency [9]: inactive
Potency [10]: inactive
Potency [11]: inactive
Potency [12]: inactive
Potency [13]: inactive
Potency [14]: inactive
Potency [18]: inactive
Potency [19]: inactive
Potency [15]: inactive
Potency [16]: inactive

C#CCN1CC(=O)N(COC(=O)C2C(C=C(C)C)C2(C)C)C1=O (stereo not given)
Potency [1]: inactive
Potency [2]: inactive
outcome [3]: inactive
Potency [20]: inactive
Potency [17]: inactive
outcome [5]: inactive
Potency [6]: inactive
Potency [7]: inactive
Potency [8]: inactive
Potency [9]: inactive
Potency [10]: inactive
Potency [11]: inactive
Potency [12]: inactive
Potency [13]: inactive
Potency [14]: inactive
Potency [18]: inactive
Potency [19]: inactive
Potency [16]: inactive
